High-throughput results as filed in PubChem BioAssay.
The list is not random: actives were taken first. Their share in the collection is about 3.3%.
RE007 growth inh = less growth of the S. pombe RE007 Vpr strain | S. pombe RE007 Vpr strain, BacTiter-Glo ATP luminescence, 24 h | Potency, µM (doses to about 92.2 µM), inactives show top-dose activity change, negative = less growth, usual class: inhibitors | 360,000 compounds, 0.21% hits | AID 651644; active = well fitted falling curve with a large enough effect; inconclusive = small, poorly fitted or top-dose-only effect; inactive = no such curve, though single readings can be large or run the other way; note: % is set by controls: 0 for no effect and ±100 for the full control effect; nearly all actives have a fitted effect of over 50% in size
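Fission yeast strain RE007, carrying one chromosomally integrated HIV-1 vpr copy, was seeded at OD 0.01 in PMG+AL medium with 23 nL pinned compound. After 24 h at 30 °C and 99% humidity, viability was read by BacTiter-Glo luminescence.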
Sm TGR block = inhibitors of Schistosoma mansoni thioredoxin glutathione reductase | Q962Y6 | 360,000 compounds, 3% hits | purified TGR, DTNB reduction, TNB absorbance 405 nm | Potency, µM (top dose mostly 114 µM), without a hit: at the highest dose activity change, negative = inhibition, usual class: inhibitors; note: % is set by controls: 0 for no effect and ±100 for the full control effect; nearly all actives have a fitted effect of over 60% in size
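First, TGR (20 nM dispensed) and NADPH were mixed with compound. Second, a 15 min room-temperature incubation followed. Third, further NADPH and then DTNB were added to start the reaction. Finally, TNB absorbance was monitored kinetically.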
NS1 inh = blocks influenza NS1 protein function; AID 2326; Potency, µM (series often up to 46.1 µM), without a hit: at the highest dose activity, positive = more growth; 270,000 compounds, 0.4% hits; calls by dose curve; note: actives are rising curves; nearly all actives have a fitted effect of over 50% in size
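Compounds were scored for reversing the slow growth caused by influenza A NS1 in S. cerevisiae, measured by optical density at 600 nm. Assay medium contained 2% galactose at pH 6.0; NS1-free yeast of the same strain were the positive control.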
TbPYK inhibitor = T. brucei pyruvate kinase inhibition | TbPYK enzyme, Kinase-Glo Plus ATP luminescence, 45 min | Q57TT1 | Potency, µM (series often up to 76.8 µM), for the others: at the highest dose activity, negative = inhibition, actives largely listed as inhibitors | 410,000 compounds, 0.12% hits; note: % is set by controls: 0 for no effect and ±100 for the full control effect; nearly all actives have a fitted effect of over 50% in size
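TbPYK + substrate in 50 mM TEA pH 7.2, 100 mM KCl, 10 mM MgCl2, 0.05% BSA, 0.01% Tween-20; cpd pinned; ADP 130 uM final; 45 min RT; Kinase-Glo Plus 10 min; luminescence endpoint.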
SARS PLpro yeast = blocks SARS-CoV papain-like protease in a yeast assay | 330,000 compounds, 0.19% hits | Potency, µM (series often up to 32.9 µM), for the others: top-dose activity, positive = growth rescue, usual class: activators | S. cerevisiae expressing SARS-CoV PLpro, growth rescue; calls by dose curve; note: 0% is about no effect; nearly all actives have a fitted effect of over 55% in size
LmPK inhibitor = LmPK (Leishmania mexicana) enzyme inhibition. purified LmPK, Kinase-Glo ATP luminescence, 1 h. Potency, µM (series often up to 57.5 µM), inactives show top-dose activity change, negative = inhibition, usual class: inhibitors. 290,000 compounds, 0.37% hits; note: % is set by controls: 0 for no effect and ±100 for the full control effect
Target sequence (Q27686 whole entry, looked up): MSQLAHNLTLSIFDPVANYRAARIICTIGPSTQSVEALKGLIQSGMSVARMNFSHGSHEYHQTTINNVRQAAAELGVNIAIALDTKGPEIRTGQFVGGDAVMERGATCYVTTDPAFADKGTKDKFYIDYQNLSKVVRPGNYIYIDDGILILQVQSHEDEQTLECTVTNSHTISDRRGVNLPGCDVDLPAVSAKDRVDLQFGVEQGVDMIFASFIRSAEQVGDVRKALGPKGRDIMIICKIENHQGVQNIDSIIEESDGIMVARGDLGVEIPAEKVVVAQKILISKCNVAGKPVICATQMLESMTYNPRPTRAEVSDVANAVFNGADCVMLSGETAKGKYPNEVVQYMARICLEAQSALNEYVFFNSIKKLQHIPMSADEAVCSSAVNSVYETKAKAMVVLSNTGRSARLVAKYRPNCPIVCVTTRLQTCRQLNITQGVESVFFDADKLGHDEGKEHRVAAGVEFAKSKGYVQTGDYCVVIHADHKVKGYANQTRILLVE
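In 50 mM imidazole pH 7.2 with 7 mM MgCl2, LmPK (0.1 nM) turned over PEP (0.5 mM) and ADP (0.1 mM) for 1 h at room temperature. Luciferase read-out of ATP.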
Numbers without * were called inactive; ? = inconclusive; nt = no result shown; ! = repeats disagree; [ ] = remark or other dose. Unless noted, calls come from the whole dose curve; as a rule, active = well fitted curve in the direction sought with a large enough effect; inconclusive = small, poorly fitted or top-dose-only effect, or another doubt; inactive = no such curve, though single readings can be large; an effect the other way counts as inactive or inconclusive. Potency is the fitted concentration of half-maximal effect.

SMILES	RE007 growth inh	Sm TGR block	NS1 inh	TbPYK inhibitor	SARS PLpro yeast	LmPK inhibitor
CC(Sc1nc(-c2ccco2)nc2c1c(=O)n(C)c(=O)n2C)C(=O)O (stereo not drawn)	-8.0%	39.8µM*	2.5%	0.8%	-0.2%	5.7%
N#CC1=C(N)C(C#N)(C#N)C(c2ccc[nH]2)C2CCCC=C12 (stereo not drawn)	2.0%	15.8µM*	4.7%	?	5.9%	3.8%
O=C(/C=C/c1ccco1)NC(=S)Nc1ccc(N2CCOCC2)c(Cl)c1	-5.4%	39.8µM*	9.6%	-1.4%	4.1%	6.3%
COCCNc1oc(-c2ccco2)nc1S(=O)(=O)c1ccccc1	-1.3%	50.1µM*	18.3%	-14.8%	-3.9%	-3.4%
O=C1CC(c2ccccc2)c2cc(O)ccc2O1 (stereo not drawn)	-1.0%	22.4µM*	0.3%	1.0%	-10.1%	5.6%
CC(C)Cn1c(-c2ccc(Br)o2)n[nH]c1=S	-2.2%	1.6%	-24.2%	3.98µM*	21.0%	?
CCOC(=O)N1CCN(C(=O)CS(=O)Cc2nc(-c3cccc(C)c3)oc2C)CC1 (stereo not drawn)	6.9%	?	2.5%	2.9%	0.4%	12.3%
Cc1cc(C)n(-c2nc3ccccc3nc2N2CCN(c3cccc(C(F)(F)F)c3)CC2)n1	nt	6.1%	nt	1.9%	nt	nt
O=C(NC(N1CCCCCC1)C(Cl)(Cl)Cl)c1ccccc1Cl (stereo not drawn)	-1.7%	?	3.8%	1.8%	-13.3%	-0.2%
CC(N=Cc1cc([N+](=O)[O-])ccc1O)c1ccccc1 (stereo not drawn)	?	-5.4%	nt	-6.2%	-23.0%	5.1%[11.5 µM]
COc1ccc(/C=N/n2c(-c3ccc(C)cc3)n[nH]c2=S)cc1OC	12.5%	0.6%	4.1%	?	-1.8%	-11.7%
Oc1c(C(Nc2nccs2)c2ccc(C(F)(F)F)cc2)ccc2cccnc12 (stereo not drawn)	-19.0%	-13.3%	nt	-1.5%	-26.4%	-0.4%
COc1ccc(CNCC(O)COCc2cccs2)cc1 (stereo not drawn)	-14.7%	9.2%[11.4 µM]	0.2%	-15.7%	9.9%	2.2%
CCOC(=O)COc1ccc(S(=O)(=O)NCc2ccco2)cc1	5.8%	50.1µM*	5.1%	-30.2%	1.5%	5.7%
Cc1ccc(NC(=O)Cn2c(=O)n(CC3CCC(C(=O)NC(C)C)CC3)c(=O)c3sccc32)cc1 (stereo not drawn)	nt	22.7%	nt	-17.2%	nt	nt
COc1ccc(CNc2nc3ccccc3n2C)c(O)c1	-24.2%	0.8%	?	-11.8%	-0.8%	-12.8%
COC(=O)CCCC1=CC2=C(c3ccccc3)C(=O)C(C)(OC(=O)C3CCCC3)C(=O)C2=CN1CCN1CCOCC1 (stereo not drawn)	-1.6%	35.5µM*	3.6%	-1.0%	-3.7%	-2.5%[11.5 µM]
O=C(CN1CCN(c2ccccc2F)CC1)NC(=O)NCc1ccco1	-3.2%	28.2µM*	nt	-6.0%	-1.6%	-1.8%
COC(=O)C1=C(C)NC(COC(N)=O)=C(C(=O)OC(C)C)C1c1cccc(Cl)c1Cl (stereo not drawn)	nt	nt	nt	2.4%	nt	nt
CCOC(=O)c1sc(=S)n(C)c1NC(=O)c1ccccc1	-12.3%	7.9%	-0.1%	-20.5%	18.6%	-1.9%
CCc1ccc2occ(CC(=O)Nc3ccc(OC)c(Cl)c3)c2c1	nt	-5.1%	nt	-7.7%	nt	nt
O=C(COC(=O)c1ccc([N+](=O)[O-])s1)Nc1ccc(F)cc1	?	14.1µM*	nt	5.9%	-4.6%[6.58 µM]	nt
CCOc1ccccc1-n1nnc(-c2nc(-c3ccccc3C)no2)c1C	nt	16.0%	nt	-7.3%	nt	nt
CN(C)CCCNc1oc(/C=C/c2ccc(F)cc2)nc1C#N	nt	0.7%	nt	3.3%	nt	nt
Cc1sc2ccccc2[n+]1CCC(C)S(=O)(=O)[O-] (stereo not drawn)	-10.6%	2µM*	-1.1%	-10.7%	-1.7%	1.6%
SMILES	RE007 growth inh	Sm TGR block	NS1 inh	TbPYK inhibitor	SARS PLpro yeast	LmPK inhibitor
CC(=O)c1cccc(-n2c(CCC(=O)O)ccc2-c2cccs2)c1	-22.7%	5.62µM*	-7.7%	-17.5%	-13.5%	1.8%
COc1cc(/C=N/n2c(-c3ccccc3)n[nH]c2=S)cc(OC)c1O	7.9%	31.6µM*	6.2%	?	0.6%	-11.8%
CC(=O)c1cccc(NC(=O)CCS(=O)(=O)c2ccc3c(c2)n(C)c(=O)c(=O)n3C)c1	nt	?	nt	5.6%	nt	nt
Cc1ccsc1/C=C1\CCc2ccccc2C1=O	12.6µM*	13.5%	-58.2%	?	-27.6%	?
CCc1ccccc1N1C(=O)CC(Sc2nccc(C)n2)C1=O (stereo not drawn)	1.8%	39.8µM*	27.1%	4.6%	-6.2%	-2.5%
O=C1CC(SCc2nc3ccccc3[nH]2)C(=O)N1c1ccc(Cl)cc1 (stereo not drawn)	15.8µM*	25.1µM*	-15.7%	-7.2%	-32.7%	-1.3%
O=S(=O)(c1ccc(Cl)cc1)c1nc(-c2ccccc2F)oc1NCc1ccccc1	nt	-2.6%	nt	0.8%	nt	nt
CCOc1ccc2c(c1)nc(SCC(=O)c1cccs1)n2C	-26.2%	?	-7.5%	-19.2%	-13.4%	-4.1%
CCCCN(CCCC)CCNC(=O)Cn1nc(CC)n2c(cc3sc(C)cc32)c1=O	nt	-3.6%	nt	-12.0%	nt	nt
O=C(O)[C@@H]1[C@@H]2O[C@H]([C@@H](Br)[C@H]2Br)[C@H]1C(=O)O	nt	nt	3.0%	nt	nt	nt
O=C(c1ccc(S(=O)(=O)Cc2ccccc2Cl)c([N+](=O)[O-])c1)N1CCN(c2ccccn2)CC1	-8.7%	7.94µM*	nt	-2.9%	-1.3%	5.4%
COc1ccc(OCC2CCNCC2)cc1	-3.2%	35.5µM*	6.4%	-6.3%	-2.5%	-0.1%
Cc1cccc(N2C(=O)NC(=O)/C(=C\C=C\c3ccco3)C2=O)c1	7.8%	?	-1.2%	-14.1%	-1.5%	12.1%
CCOC(=O)N1CCN(Cc2c(O)ccc3ccccc23)CC1	-19.5%	0.282µM*	1.1%	3.5%	1.8%	-2.9%
Cc1ccc(CNC(=O)C2CCCN(S(=O)(=O)c3ccc4c(c3)oc(=O)n4C)C2)cc1 (stereo not drawn)	nt	9.5%	nt	9.9%	nt	nt
CCOc1ccc(C(=O)Nc2ccc(S(=O)(=O)Nc3nccc(C)n3)cc2)cc1OCC	0.1%	2.5%	6.7%	3.9%	4.1%	0.2%
CCOC(=O)c1c(C)[nH]c(C2=NNC(=NC3CC3)SC2)c1C	-15.1%	8.6%	nt	7.94µM*	0.1%	-22.4%
c1ccc(CSc2nnc(C3CCNCC3)o2)cc1	nt	1.8%	nt	3.4%	nt	nt
COc1cccc(CNC(=O)CCC2CCCN(C3CCOCC3)C2)c1 (stereo not drawn)	2.5%	4.47µM*	-2.2%	-1.3%	-0.7%	0.2%
